# According to PubChem BioAssay (NCATS):
# Records with an inconclusive call do not appear. A number with no mark means an inactive call. Activity calls are given as the source filed them. The call rests on the fitted dose curve; in most records, active means well fitted inhibition curve with a large enough effect; inconclusive means small, poorly fitted or top-dose-only effect; inactive means flat fitted curve, though single readings scatter. Where a SMILES comes first, the peptide text is derived from it.
# Assay: P-glycoprotein substrates identified in KB-8-5-11 adenocarcinoma cell line, qHTS therapeutic library screen (AID 1346987); further: nearly all actives have a fitted effect of over 65% in size
# Conditions: KB-8-5-11 (P-gp overexpressing) viability, CellTiter-Glo, 72 h; series mostly up to 44.5 µM; activity change, negative = cytotoxicity: at the top concentration
# Method in brief: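 KB-8-5-11: colchicine-selected sub-line of KB-3-1 over-expressing P-gp; assay medium lacked colchicine. 72 h drug exposure at 37 degree C, CellTiter-Glo.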
# On the % scale 0 is the no-effect control and ±100 the full control effect.
SMILES,"activity change, negative = cytotoxicity",outcome
COc1ccc(C2(O)c3c(ccc4c3OC(C)(CCC=C(C)C)C=C4)NC(=O)C2OC)cc1 (stereo not drawn),6.56% [at 17.3 µM],–
CC(C)c1ccc2c(c1)C(=O)CC1C(C)(C(=O)O)CCCC21C (stereo not drawn),1.21%,–
Cc1sc(C)c(C(=O)NC2(c3ccc(C(=O)O)cc3)CC2)c1Cc1ccc(C(F)(F)F)cc1,-2.04%,–
COc1ccc(CC(=O)NCc2ccccc2-c2ccccc2C(=O)NCCc2cccnc2)cc1,-14.2%,–
C/C=C(/C)C(=O)O[C@H]1C[C@]2(C)O[C@@H]2[C@@H](OC(C)=O)[C@@]2(C)CC[C@@](O)(C(C)C)[C@H]12,-4.21%,–
C[C@@H](NC(=O)c1cc(C(=O)N[C@@H](Cc2ccccc2)[C@H](O)CNC2CC2)cc(N(C)S(C)(=O)=O)c1)c1ccccc1,5.37%,–
COc1ccc(/C=C/C(=O)O[C@@H]2[C@@H](OC(C)=O)[C@@H](OC(C)=O)[C@H](O[C@H]3[C@@H]4C=CO[C@@H](O[C@@H]5O[C@H](CO)[C@@H](O)[C@H](O)[C@H]5O)[C@@H]4[C@@]4(CO)O[C@@H]34)O[C@H]2C)cc1,2.43% [at 17.3 µM],–
O=C(O)c1cc(C(F)(F)F)ccc1N1CC[C@H](OCc2ccccn2)C1,6.46%,–
Cc1cc(-n2c(=O)[nH]c(=O)n(C)c2=O)ccc1Oc1ccc(SC(F)(F)F)cc1,–,inactive
COc1c(C)c(OCC(O)C(C)(C)O)cc2c1CNC2=O (stereo not drawn),7.76%,–
O=C(OCC1OC(Oc2ccc(O)cc2COC(=O)C2(O)C(O)CCC(=O)C2OC(=O)C2C=CCC2)C(OC(=O)C2C=CCC2)C(O)C1O)C1C=CCC1 (stereo not drawn),–,inactive [at 17.3 µM]
CC1=C2CC(=O)C(C)CC/C=C(\C)CC2OC1=O (stereo not drawn),–,inactive
CCN=C1N[C@@H]2[C@@H](O)[C@H](O)[C@@H](CO)O[C@@H]2S1,1.34%,–
CSCC[C@H](NC(=O)[C@H](CO)NC(=O)[C@H](CCC(=O)O)NC(C)=O)C(=O)N[C@H](C=O)CC(=O)O (Ac-ESMD-aldehyde),5.02% [at 9.29 µM],–
C/C=C(\C)C(=O)OC[C@H]1O[C@@H](O[C@H]2[C@@H](O[C@H]3O[C@H](CO)[C@@H](O)[C@H](O)[C@H]3O[C@@H]3O[C@H](CO)[C@@H](O)[C@H](O)[C@H]3O)O[C@H](COC(=O)/C(C)=C/C)[C@@H](O)[C@@H]2O)[C@H](O)[C@@H](O)[C@@H]1O,–,inactive [at 9.29 µM]
C=C1C(=O)O[C@@H]2C[C@]3(C)[C@@H](CCC(C)=O)[C@@H]3C[C@H]12,-3.03%,–
CO[C@@H]1[C@]2(O)C(=O)N3/C=C\C(C)(C)c4[nH]c5ccccc5c4/C=C\3C(=O)N2[C@]23[C@H](CO)C(C)(C)N2c2ccccc2[C@]13O,–,inactive [at 17.3 µM]
COC(=O)[C@H](Cc1ccc([N+](=O)[O-])cc1)NC(=O)c1cccc2ccccc12,–,inactive
COc1ccc(/C=C/C(=O)O[C@@H]2[C@@H](O[C@@H]3O[C@H](CO)[C@@H](O)[C@H](O)[C@H]3O)[C@@H](O)[C@H](O[C@H]3C4C=CO[C@@H](O[C@@H]5O[C@H](CO)[C@@H](O)[C@H](O)[C@H]5O)C4[C@@]4(CO)O[C@@H]34)O[C@H]2C)cc1 (stereo partly drawn),2.62% [at 9.29 µM],–
CC1(C)C(=O)N2c3ccccc3C(O)(CC(C(=O)O)n3cnc4ccccc4c3=O)C2N1O (stereo not drawn),–,inactive [at 17.3 µM]
O=C(/C=C/c1ccc(O)cc1)O[C@@H]1C[C@@](O)(C(=O)O)C[C@@H](O)[C@@H]1O,–,inactive
C/C(=C\CCC(C)C1CC(O)C2(C)C3CCC4C(C)(C)C(OC5OCC(O)C(O)C5O)CCC45CC35CC(O)C12C)C(=O)O (stereo not drawn),–,inactive [at 17.3 µM]
C[C@@H]1O[C@@H](O[C@H]2[C@@H]3C=CO[C@@H](O[C@@H]4O[C@H](CO)[C@@H](O)[C@H](O)[C@H]4O)[C@@H]3[C@@]3(CO)O[C@@H]23)[C@H](O)[C@H](OC(=O)/C=C/c2ccc(O)cc2)[C@H]1OC(=O)/C=C/c1ccc(O)cc1,–,inactive [at 17.3 µM]
O=C(O)CCc1cc2ccoc2cc1O[C@@H]1O[C@H](CO)[C@@H](O)[C@H](O)[C@H]1O,–,inactive
CC(C)/C=C1/NC(=O)C(C(C)C)n2c1nc1c(O)cccc1c2=O (stereo not drawn),-0.929%,–
C/C=C/C1OC2=C(C(=O)OC2(C)O)C(O)C1O (stereo not drawn),9.79%,–
CNc1nc(C)nc(N[C@H]2CCC[C@@H](C(=O)NCc3ccc(C#N)cc3C(F)(F)F)C2)n1,-11.7%,–
CC1(C)C=Cc2c(ccc3c2[N+]([O-])=C2C3(O)CC34NC(=O)C5(CCCN5C3=O)CC4C2(C)C)O1 (stereo not drawn),–,inactive [at 17.3 µM]
